Assay results taken from PubChem BioAssay.
The source made the active and inactive calls. Unless noted, how the calls were made is not given here.

What was measured:
[1] = tested on: Wnt5a (protein binding on small-molecule microarray); test: small molecules binding Wnt5a protein – biophysical, small-molecule microarray, 635/667 nm fluorescence, primary screen (AID 1142); settings: 635 nm fluorescence, higher = more signal;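 further: fluorescence read at 667 nm with signal to noise per printed feature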
[2] = ATP-based viability of Huh7 replicon cells – cell-based, CellTiter-Glo luminescence, basal, 48 h, cytotoxicity control for HCV replication inhibitor project, primary screen (AID 1143); settings: higher = more signal, called active from +8 up or from −8 down;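 further: Huh7 hepatoma cells carrying a hepatitis C replication reporter with no stimulus; test concentration not given here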
[3] = Pseudomonas biofilm growth suppression – PAO1 strain, BacTiter-Glo luminescence, LB-PBS, primary screen (AID 1144); settings: P. aeruginosa PAO1 biofilm, 12 h, higher = more signal
[4] = basal CRE-LacZ reporter activity in PC12 – cell-based, unstimulated, primary screen (AID 1145); settings: no forskolin, luminescence, 4.5 h, higher = more signal, called active from +8 up or from −8 down
[5] = forskolin-driven CRE-LacZ activity in PC12 – cell-based, CRE-LacZ reporter, forskolin-stimulated, primary screen (AID 1146); settings: luminescence, 4.5 h, higher = more signal, called active from +8 up or from −8 down;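 further: PC12 cells with 6xCRE LacZ reporter stimulated by forskolin 10 µM; beta-galactosidase reporter signal reflecting CREB driven transcription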
[6] = biological target: Streptavidin (Streptomyces avidinii) (UniProt P22629); test: compounds binding control protein streptavidin – biophysical, small-molecule microarray, 635/667 nm fluorescence, artefact control for SMM compound annotation, primary screen (AID 1147); settings: higher = more signal;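 further: signal reflects streptavidin binding to arrayed compounds as a control protein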
Streptavidin (Streptomyces avidinii), sequence (P22629 whole entry, looked up): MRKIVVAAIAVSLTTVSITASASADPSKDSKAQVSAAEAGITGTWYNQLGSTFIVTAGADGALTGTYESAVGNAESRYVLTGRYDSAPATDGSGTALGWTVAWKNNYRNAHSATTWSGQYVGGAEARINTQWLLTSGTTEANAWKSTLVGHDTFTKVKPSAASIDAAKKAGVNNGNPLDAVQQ

[7] = probe aInhba binding on compound microarray – biochemical, small-molecule microarray, 635/667 nm fluorescence, primary screen (AID 1148); settings: higher = more signal;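 further: score merges 667nm spot fluorescence with signal-to-noise for antibody binding to printed compounds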
[8] = biological target: Torsin-1A (Homo sapiens) (UniProt O14656); test: TOR1A wild-type binding on microarray – cell lysate, small-molecule microarray, lysate, 635/667 nm, primary screen (AID 1149); settings: COS7 hTOR1A-WT lysate, 635 nm fluorescence, higher = more signal
Torsin-1A (Homo sapiens), sequence (O14656 whole entry, looked up): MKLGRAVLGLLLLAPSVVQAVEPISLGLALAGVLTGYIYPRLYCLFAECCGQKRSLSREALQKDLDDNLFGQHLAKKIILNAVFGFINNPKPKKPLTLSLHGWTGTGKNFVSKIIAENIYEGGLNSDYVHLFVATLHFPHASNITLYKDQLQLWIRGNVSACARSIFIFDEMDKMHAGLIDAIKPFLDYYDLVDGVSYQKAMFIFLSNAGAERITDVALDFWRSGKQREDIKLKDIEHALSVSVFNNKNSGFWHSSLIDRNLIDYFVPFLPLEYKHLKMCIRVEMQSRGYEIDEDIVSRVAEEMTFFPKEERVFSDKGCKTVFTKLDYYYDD

[9] = biological target: Torsin-1A (Homo sapiens) (UniProt O14656); test: torsin A mutant lysate binding on microarrays – cell lysate, small-molecule microarray, COS7 lysate, 635/667 nm fluorescence, primary screen (AID 1150); settings: COS7 hTOR1A mutant lysate, 635 nm fluorescence, higher = more signal;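 further: score pools 667 nm emission and signal to noise measuring lysate protein binding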
[10] = tested on: Sonic hedgehog protein (Shh); test: Sonic hedgehog microarray binding compounds – biochemical, small-molecule microarray, 635/667 nm fluorescence, primary screen (AID 1151); settings: 635 nm fluorescence, higher = more signal;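 further: Shh protein binding to compounds spotted on small-molecule microarray slides; score combines spot fluorescence intensity with signal-to-noise across triplicate slides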
[11] = optical density shifts of acrAB sulA E. coli – strain DRC41, OD650, 48 h, E. coli filamentation inducer project, primary screen (AID 1152); settings: higher = more signal, called active from +8 up or from −8 down;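 further: E. coli MC1000 strain DRC41 lacking acrAB efflux pump and sulA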
[12] = probe aLefty1 binding on compound microarray – biochemical, small-molecule microarray, 635/667 nm fluorescence, primary screen (AID 1153); settings: higher = more signal;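 further: score merges spot fluorescence with signal-to-noise ratio from the scanned slide images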
[13] = plasmodial surface anion channel blockers, osmotic lysis – cell-based, P. falciparum Indochina, OD700, 1 h, primary screen (AID 1154); settings: P. falciparum Indochina infected RBC osmotic lysis, higher = more signal, called active from +8 up or from −8 down
[14] = plasmodial surface anion channel blockers, osmotic lysis – cell-based, P. falciparum Indochina, OD700, 2 h, primary screen (AID 1155);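 further: lysis reports solute entry through the parasite surface anion channel PSAC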; settings: P. falciparum Indochina infected erythrocytes, higher = more signal, called active from +8 up or from −8 down
[15] = changes in parasitized red cell lysis, either direction – P. falciparum Indochina, OD700, 3 h, PSAC antagonist project, primary screen (AID 1156); settings: P. falciparum-infected erythrocytes, osmotic lysis, higher = more signal, called active from +8 up or from −8 down
[16] = plasmodial surface anion channel blockers, osmotic lysis – cell-based, P. falciparum Indochina, OD700, 18 h, primary screen (AID 1157); settings: P. falciparum Indochina infected erythrocytes, osmotic lysis OD700, 18 h; higher = more signal, called active from +8 up or from −8 down
[17] = S6 kinase pathway phospho-S6 level changes – cell-based, A549, cytoblot, luminescence, serum-stimulated, primary screen (AID 1158); settings: 5 h, higher = more signal;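 further: serum-stimulated A549 lung adenocarcinoma cells; signal is phosphorylated S6 detected by cytoblot immunostaining with HRP secondary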
[18] = biological target: NADPH oxidase 2 (Homo sapiens) (UniProt P04839); test: compounds shifting NOX2 Amplex Red fluorescence – cell-based, HEK293-NOX2, PMA-stimulated, NOX inhibitor project, primary screen (AID 1159); settings: 45 min, higher = more signal, called active from +8 up or from −8 down; further: test concentration not given here
NADPH oxidase 2 (Homo sapiens), sequence (P04839 whole entry, looked up): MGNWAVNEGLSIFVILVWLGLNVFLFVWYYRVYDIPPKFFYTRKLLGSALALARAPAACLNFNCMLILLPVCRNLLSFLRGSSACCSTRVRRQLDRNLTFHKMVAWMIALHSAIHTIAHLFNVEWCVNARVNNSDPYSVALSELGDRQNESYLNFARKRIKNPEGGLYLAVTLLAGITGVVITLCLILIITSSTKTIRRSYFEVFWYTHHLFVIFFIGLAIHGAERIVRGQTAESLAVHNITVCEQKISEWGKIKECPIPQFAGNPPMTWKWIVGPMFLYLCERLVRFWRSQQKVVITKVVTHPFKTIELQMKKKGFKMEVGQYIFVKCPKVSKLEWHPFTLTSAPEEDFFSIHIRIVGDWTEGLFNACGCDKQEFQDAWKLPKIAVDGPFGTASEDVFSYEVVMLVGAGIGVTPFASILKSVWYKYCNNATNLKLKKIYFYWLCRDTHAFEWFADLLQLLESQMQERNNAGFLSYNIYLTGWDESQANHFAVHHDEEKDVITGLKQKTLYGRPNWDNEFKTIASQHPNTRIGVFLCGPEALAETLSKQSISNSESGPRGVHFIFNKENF

[19] = biological target: NADPH oxidase 4 (Homo sapiens) (UniProt Q9NPH5); test: compounds shifting NOX4 Amplex Red fluorescence – cell-based, HEK293-NOX4, tetracycline-induced, NOX inhibitor project, primary screen (AID 1160); settings: HEK293-NOX4, Amplex Red H2O2 fluorescence, 45 min; higher = more signal, called active from +8 up or from −8 down
NADPH oxidase 4 (Homo sapiens), sequence (Q9NPH5 whole entry, looked up): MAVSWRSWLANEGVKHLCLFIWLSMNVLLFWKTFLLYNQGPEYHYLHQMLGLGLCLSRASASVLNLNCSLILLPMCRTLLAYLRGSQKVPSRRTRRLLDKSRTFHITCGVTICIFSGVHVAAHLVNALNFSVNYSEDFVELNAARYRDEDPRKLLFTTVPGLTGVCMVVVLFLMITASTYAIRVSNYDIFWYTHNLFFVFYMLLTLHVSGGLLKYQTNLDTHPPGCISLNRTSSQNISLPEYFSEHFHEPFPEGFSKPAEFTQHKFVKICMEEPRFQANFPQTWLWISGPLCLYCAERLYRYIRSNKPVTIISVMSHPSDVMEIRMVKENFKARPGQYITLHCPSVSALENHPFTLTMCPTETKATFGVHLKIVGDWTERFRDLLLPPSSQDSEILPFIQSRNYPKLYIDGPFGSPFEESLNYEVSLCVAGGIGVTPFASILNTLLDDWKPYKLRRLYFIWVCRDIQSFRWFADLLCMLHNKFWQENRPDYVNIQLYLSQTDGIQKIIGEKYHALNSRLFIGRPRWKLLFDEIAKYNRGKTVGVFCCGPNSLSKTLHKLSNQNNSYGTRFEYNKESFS

[20] = biological target: NADPH oxidase 5 (Homo sapiens) (UniProt Q96PH1); test: compounds shifting NOX5 Amplex Red fluorescence – cell-based, HEK293-NOX5, NOX inhibitor project, primary screen (AID 1161); settings: HEK293-NOX5, ionomycin, 45 min, higher = more signal
NADPH oxidase 5 (Homo sapiens), sequence (Q96PH1 whole entry, looked up): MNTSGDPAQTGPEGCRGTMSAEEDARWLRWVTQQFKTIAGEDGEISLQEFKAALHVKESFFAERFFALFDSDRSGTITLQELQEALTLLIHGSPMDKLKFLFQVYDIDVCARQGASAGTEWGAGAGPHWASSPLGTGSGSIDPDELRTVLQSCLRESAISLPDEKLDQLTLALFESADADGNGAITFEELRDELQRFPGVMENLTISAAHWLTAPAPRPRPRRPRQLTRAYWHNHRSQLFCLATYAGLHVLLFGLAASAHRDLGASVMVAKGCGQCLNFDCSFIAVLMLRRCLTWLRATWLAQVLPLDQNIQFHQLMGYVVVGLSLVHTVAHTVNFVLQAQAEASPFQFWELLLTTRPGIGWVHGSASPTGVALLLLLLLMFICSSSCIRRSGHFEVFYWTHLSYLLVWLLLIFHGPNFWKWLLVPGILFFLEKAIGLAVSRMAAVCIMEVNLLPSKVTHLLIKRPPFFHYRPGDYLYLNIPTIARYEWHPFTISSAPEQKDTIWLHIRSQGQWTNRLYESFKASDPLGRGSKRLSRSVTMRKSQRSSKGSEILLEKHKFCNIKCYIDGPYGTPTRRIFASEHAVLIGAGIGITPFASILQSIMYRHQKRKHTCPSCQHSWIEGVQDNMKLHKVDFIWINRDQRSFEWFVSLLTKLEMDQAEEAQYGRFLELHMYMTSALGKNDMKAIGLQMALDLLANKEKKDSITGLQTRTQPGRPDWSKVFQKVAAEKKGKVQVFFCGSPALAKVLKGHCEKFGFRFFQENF

Row | Structure (SMILES) | composite z-score [1] | z-score [2] | z-score [3] | z-score [4] | z-score [5] | composite z-score [6] | composite z-score [7] | composite z-score [8] | composite z-score [9] | composite z-score [10] | z-score [11] | composite z-score [12] | z-score [13] | z-score [14] | z-score [15] | z-score [16] | z-score [17] | z-score [18] | z-score [19] | z-score [20]
1 | Cc1ccc(S[C@]2(C(=O)NCC(F)(F)F)CC(=O)N(Cc3ccccc3C(F)(F)F)[C@@H]2c2ccc(CO)cc2I)cc1 | -0.0722 | -1.26 (inactive) | -0.235 (inactive) | -0.671 (inactive) | 0.622 (inactive) | -0.619 | -0.024 | -2.42 | -1.67 | -0.402 | 0.637 (inactive) | -0.135 | 3.79 (inactive) | 0.853 (inactive) | 1.1 (inactive) | 0.205 (inactive) | -0.142 | 2.28 (inactive) | -1.06 (inactive) | 1.94
2 | NC(N)=NCCCn1cc(CNC(=O)[C@@H](N)Cc2ccccc2)nn1 | -0.0448 | -0.109 (inactive) | 1.6 (inactive) | -0.491 (inactive) | 0.35 (inactive) | -0.298 | 0.017 | 0.485 | 0.142 | 1.08 | -0.929 (inactive) | -0.0171 | -0.174 (inactive) | 0.0333 (inactive) | -0.561 (inactive) | 0.36 (inactive) | 0.243 | -2 (inactive) | 0.227 (inactive) | -0.264
3 | COC(=O)C1=CC(CCCO)=CC(C2CC2)N(C)C=C1C(=O)OC (stereo not given) | 0.0676 | -2.82 (inactive) | -1.59 (inactive) | -0.581 (inactive) | 0.214 (inactive) | -0.326 | -0.152 | 0.564 | 0.289 | -0.526 | 1.22 (inactive) | -0.35 | 0.731 (inactive) | -0.59 (inactive) | 0.482 (inactive) | -1.41 (inactive) | 1.83 | -0.463 (inactive) | -0.122 (inactive) | 0.663
4 | CC(C)(C)N1CC=CC23O[C@@H]4C=CCCOC(=O)C4[C@H]2C(=O)N(CCO)[C@@H]3C1=O (stereo not given in full) | -0.323 | 0.297 (inactive) | -0.249 (inactive) | -1.44 (inactive) | -0.443 (inactive) | -0.485 | -0.237 | -0.102 | -0.664 | 1.09 | 0.209 (inactive) | -0.0823 | 0.901 (inactive) | 0.884 (inactive) | 1.28 (inactive) | 0.6 (inactive) | 0.461 | 1.31 (inactive) | 0.696 (inactive) | 1.23
5 | COC(=O)[C@@]1(Cc2ccc(OC)cc2)[C@H]2c3cc(C(=O)N(C)C)n(C[C@H](O)CO)c3C[C@H]2CN1C(=O)c1ccccc1 | 0.533 | -2.58 (inactive) | -0.0273 (inactive) | 0.39 (inactive) | 1.33 (inactive) | 1.41 | 0.116 | 0.219 | 1.16 | -0.753 | -1.99 (inactive) | 0.523 | 5.61 (inactive) | 0.936 (inactive) | 1.98 (inactive) | 1.23 (inactive) | -0.364 | 0.452 (inactive) | -0.281 (inactive) | -0.527
6 | COCCOC(=O)N1C(=O)[C@@]2(c3cc(C#CCC(C(=O)OC)C(=O)OC)ccc31)[C@H](C(=O)N1CCc3cc(OC)c(OC)cc3C1)[C@H]1C(=O)O[C@H](c3ccccc3)[C@H](c3ccccc3)N1[C@@H]2c1ccc(OCCO)cc1 | 0.587 | -0.0887 (inactive) | -0.442 (inactive) | 0.0653 (inactive) | -0.333 (inactive) | 0.523 | 0.19 | 0.817 | 0.914 | 1.73 | -0.763 (inactive) | 0.54 | 9.36 (active) | 2.73 (inactive) | 0.57 (inactive) | 1.67 (inactive) | -0.37 | 1.98 (inactive) | 1.19 (inactive) | 1.42
7 | O=C(NCc1ccccc1)[C@@H]1c2ccccc2C(=O)N(Cc2ccccc2C(F)(F)F)[C@H]1c1ccc(CO)cc1 | -0.405 | -1.55 (inactive) | 0.714 (inactive) | 0.324 (inactive) | -0.0897 (inactive) | -0.752 | -0.201 | -1.55 | 0.0481 | -0.687 | 0.546 (inactive) | -0.0731 | 3.68 (inactive) | 0.75 (inactive) | 1.53 (inactive) | 0.207 (inactive) | 0.0835 | -1.13 (inactive) | 0.914 (inactive) | -0.366
8 | COC(=O)[C@@]1(Cc2ccc(F)cc2)[C@H]2c3cc(C(=O)N4CCCC4)n(CCc4ccc(O)c(O)c4)c3C[C@H]2CN1C(=O)c1ccccc1 | 1.2 | -1.78 (inactive) | -0.809 (inactive) | 3.05 (inactive) | -0.268 (inactive) | -0.185 | 1.24 | 0.0585 | 0.0389 | -0.987 | -1.04 (inactive) | 1.09 | 2.9 (inactive) | 0.5 (inactive) | 0.718 (inactive) | 0.936 (inactive) | -0.243 | -4.14 (inactive) | -7.52 (inactive) | -6.63
9 | C=C(/C(=C/C[C@H](OC(=O)c1ccncc1)c1ccc(CO)o1)c1cc(C(=O)OC)ccc1OC)C(C)C | -0.0222 | -0.398 (inactive) | -0.742 (inactive) | 0.621 (inactive) | 0.953 (inactive) | -0.328 | 0.16 | 1.3 | 1.81 | 1.36 | -0.23 (inactive) | 0.0187 | 3.3 (inactive) | 0.365 (inactive) | 1.25 (inactive) | 0.136 (inactive) | -0.578 | -1.06 (inactive) | -0.154 (inactive) | -0.6
